# Reference: PubChem BioAssay AID1851 (National Center for Advancing Translational Sciences (NCATS), 2009)
# Screen size: about 16,000 compounds; about 5,700 (36%) were called active. Inconclusive results (about 24%) are left out. The list shows a part of the results. Values without a mark were called inactive. The call rests on the fitted dose curve; in most records, active means well fitted curve in the direction sought with a large enough effect; inconclusive means small, poorly fitted or top-dose-only effect, or effect the other way; inactive means no such curve, though single readings can be large or run the other way.
# Target: Cytochrome P450 1A2 (Homo sapiens) (UniProt P05177)
# Test: Cytochrome panel assay with activity outcomes
# Settings: recombinant CYP, pro-luciferin dealkylation, luminescence, p450-cyp1a2; series mostly up to 57.1 µM; activity, negative = inhibition: at the top concentration
# On the % scale 0 is the no-effect control and ±100 the full control effect.
# Chain of Cytochrome P450 1A2 (Homo sapiens) (P05177 whole entry, looked up): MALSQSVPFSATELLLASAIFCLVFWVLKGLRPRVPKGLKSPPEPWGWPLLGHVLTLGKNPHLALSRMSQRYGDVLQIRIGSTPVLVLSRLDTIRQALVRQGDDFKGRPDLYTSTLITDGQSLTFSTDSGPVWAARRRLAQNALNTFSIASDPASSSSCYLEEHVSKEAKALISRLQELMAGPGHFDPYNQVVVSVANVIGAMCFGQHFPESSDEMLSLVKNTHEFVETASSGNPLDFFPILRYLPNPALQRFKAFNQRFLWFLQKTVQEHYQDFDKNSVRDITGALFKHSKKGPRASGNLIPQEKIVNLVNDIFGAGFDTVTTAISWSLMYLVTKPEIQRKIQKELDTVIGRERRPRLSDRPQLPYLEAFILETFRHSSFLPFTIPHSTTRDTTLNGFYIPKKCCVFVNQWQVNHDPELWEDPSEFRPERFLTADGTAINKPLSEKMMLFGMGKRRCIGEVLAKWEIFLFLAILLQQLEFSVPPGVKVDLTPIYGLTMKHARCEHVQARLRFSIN
SMILES,AC50,"activity, negative = inhibition"
CCOC(=O)CSc1nnc(Cc2cc(=O)[nH]c(=O)[nH]2)n1-c1cccc(OC)c1,–,-6.04%
COc1ccc(C2Nc3ccccc3C(=O)N2Cc2ccco2)cc1COc1ccc([N+](=O)[O-])cc1 (stereo not given),–,-16.8%
COc1ccccc1CN1CC2(CCN(C(=O)c3cnccn3)CC2)C1,–,13.8%
O=C(Nc1ccc2nc(SCc3ccc(Cl)cc3)sc2c1)c1ccccc1C(=O)N1CCOCC1,–,-12.7%
CC1(C)Cc2ccccc2C(NNC(=O)c2ccncc2)=N1,10 µM (active),–
COc1cccc(OC)c1C(=O)NC(=S)N1CCN(c2ccc(C(F)(F)F)cc2[N+](=O)[O-])CC1,–,-23.3%
Cc1cc([N+](=O)[O-])nn1CC(=O)NNC(=S)Nc1ccc(F)cc1,–,-10.3%
NS(=O)(=O)c1cc2c(cc1Cl)N[C@@H]([C@@H]1C[C@@H]3C=C[C@H]1C3)NS2(=O)=O,–,-19.7%
Cc1ccc(/C(O)=C2/C(=O)C(=O)N(CCCn3ccnc3)C2c2ccccn2)cc1 (stereo not given),–,-21%
Cc1ccc(NC(=O)CCC(=O)NNC(=O)c2cccs2)c(C)c1,–,-14.3%
CC(O)CN(CCC(N)=O)CCC(N)=O (stereo not given),–,6.43%
NC(=O)c1ccc([N+](=O)[O-])cc1SCc1ccccc1,8.91 µM (active),–
CCNc1ncc2nc(-c3cn(C)c4ccccc34)c(=O)n(Cc3cccs3)c2n1,6.31 µM (active),–
Cc1ccc(S(=O)(=O)N2CCCC(C(=O)NCCCN3CCCCC3C)C2)cc1 (stereo not given),–,-8.71%
C=CCn1c(NCc2ccccc2)nc2ccccc21,10 µM (active),–
CC(C)N(CCNC(=O)C1CCC(=O)N1Cc1ccc(F)cc1)Cc1ccccc1 (stereo not given),–,-25.1%
O=S(=O)(c1cnccc1N1CCN(CCO)CC1)N1CCCC1,–,-8.25% [at 2.29 µM]
C=CCn1c(Cc2ccc(OC)cc2)nnc1SCC(=O)c1cccc([N+](=O)[O-])c1,–,-28.6%
COc1ccc(NC(=O)C(c2ccc(OC)cc2)N(C)C(=O)CNC(C)=O)cc1 (stereo not given),–,-5.37%
O=C(Cc1cccs1)N/N=C/C(Br)=C/c1ccccc1,5.01 µM (active),–
COc1ccc(NC(=O)N2CC3(CCN(C(=O)c4c(C)noc4C)CC3)C2)cc1,–,7.88%
CCOC(=O)C1=C(c2ccccc2)OC(N)=C(C#N)C1c1ccc(Cl)s1 (stereo not given),0.398 µM (active),–
COc1ccc(C(=O)NCC(=O)OCc2cccc(Br)c2)cc1,6.31 µM (active),–
COC(=O)C(Cc1c[nH]c2ccccc12)NC(=O)C(C)C (stereo not given),–,-15.1%
C=C(C)C(=O)N1CC2(CC(c3cccc(NC(=O)c4ccccc4)c3)=NO2)C[C@@H]1C(N)=O (stereo not given in full),–,-6.75%

SMILES,AC50,"activity, negative = inhibition"
COc1cc(OC)c2c(c1)C(=O)c1cc(OC)cc(OC)c1C2=O,2 µM (active),–
c1ccc(CSc2nnc3c4ccccc4c4ccccc4c3n2)cc1,0.2 µM (active),–
COc1ccccc1CN1CC2(CCN(S(=O)(=O)c3ccccc3)CC2)C1,–,18.1%
Cc1ccc(NC(=O)c2sccc2SCc2cccc(C(F)(F)F)c2)cc1,2.82 µM (active),–
COCC(=O)N1CCC2(CC1)CN(Cc1ccc(C#N)cc1)C2,–,-6.96%
CCN(CC)C(=O)c1sc2[nH]c(=S)n(-c3ccccc3)c(=O)c2c1C,–,11.3%
CC(C)NC[C@H](O)c1ccc2ccccc2c1,12.6 µM (active),–
N#C/C(=C\NC(=S)c1ccncc1)c1nc2ccccc2s1,3.16 µM (active),–
Cc1c(Cl)c([N+](=O)[O-])nn1Cc1ccc(C(=O)N/N=C\c2cc(Cl)ccc2O)o1,1.58 µM (active),–
NC[C@H](O)C1CCCCCCC1,–,-18.7%
C=CC(C)(C)c1[nH]c2ccccc2c1C1=C(O)C(=O)C(c2c[nH]c3c(CC=C(C)C)cccc23)=C(O)C1=O,25.1 µM (active),–
c1ccc2c(c1)CCCc1cc(NCCN3CCOCC3)nnc1-2,–,-10.5% [at 25.6 µM]
CCOC(=O)c1c(NC(=O)Cn2cc([N+](=O)[O-])cn2)sc2c1CCC2,2.82 µM (active),–
C=CCSc1nc2ccccc2c(=O)n1Cc1ccco1,0.0251 µM (active),–
CC(C)CN1CCC2(CC1)CCN(S(=O)(=O)c1ccccc1)CC2,–,8.32%
Nc1ccc(N2C(=O)c3ccccc3C2=O)c(Cl)c1,–,-17.8%
CN1CCN(c2ncc3nc(CCc4ccccc4)c(=O)n(C)c3n2)CC1,12.6 µM (active),–
CC(C)(C)N(NC(=O)c1ccccc1)C(=O)c1cccc(C(=O)N(NC(=O)c2ccccc2)C(C)(C)C)c1,–,2.94%
Cc1ccc(S(=O)(=O)N(Cc2ccccc2)c2ccccc2C(=O)NCc2ccco2)cc1,–,-9.89%
O=c1c(-c2ccccc2)nc2cncnc2n1C1CC1,2 µM (active),–
CC(C)C(NC(=O)C1CCCCC1)C(=O)NCc1ccccn1 (stereo not given),–,-3.6%
Cc1ccc(OCC(=O)NNC(=O)CCC(=O)Nc2ccc(C)cc2C)cc1,–,-2.46%
CN1Cc2c(C(=O)OC(C)(C)C)ncn2-c2ccsc2C1=O,15.8 µM (active),–
CC(=O)NC1(c2cccc(F)c2)CCN(CC(=O)NC2CCCCC2)CC1,–,-13.1%
CN(N=O)c1ccc(/C=C\c2ccnc3ccccc23)cc1,0.158 µM (active),–
